PubChem BioAssay AID1159580 (chemical genetic matrix, 2015)
The campaign covered roughly 5,500 compounds. About 2,000 (36%) were called active. Not shown: some 18% with an inconclusive outcome. Cut-off read from the data, not from the text of the source: active = normalized growth mostly below about 0.91 (no sharp cut-off); inconclusive = no clear call, values can overlap the other calls; inactive = mostly above about 0.92. Some of the results follow.

Experiment: chemical genetic growth profiling, strain panel (AID 1159580);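 note: tested at 20 µM; growth read once vehicle control cultures reached saturation at 30 °C; 1 = growth at the plate median or of vehicle wells; lower values mean less growth of the strain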
Details: growth OD

Measured: normalized growth

COc1cc(NS(=O)(=O)c2ccc(N)cc2)ncn1
inactive: S. cerevisiae deletion strains, locus YJR075W, strain HOC1, stronger effect = lower value 0.984 | S. cerevisiae deletion strains, locus YKL009W, strain mrt4, stronger effect = lower value 0.982 | S. cerevisiae deletion strains, locus YKL068W, stronger effect = lower value 0.986 | S. cerevisiae deletion strains, locus YKL085W, strain MDH1 (second series), stronger effect = lower value 0.991 | S. cerevisiae deletion strains, locus YKL085W, strain MDH1, stronger effect = lower value 0.991 | S. cerevisiae deletion strains, locus YKL160W, strain elf1, stronger effect = lower value 0.98 | S. cerevisiae deletion strains, locus YKL190W, strain CNB1, stronger effect = lower value 0.978 | S. cerevisiae deletion strains, locus YKR001C, strain vps1, stronger effect = lower value 0.986 | S. cerevisiae deletion strains, locus YKR026C, strain gcn3, stronger effect = lower value 0.968 | S. cerevisiae deletion strains, locus YKR091W, strain srl3, stronger effect = lower value 0.99 | S. cerevisiae deletion strains, locus YLL001W, strain dnm1, stronger effect = lower value 0.974 | S. cerevisiae deletion strains, locus YLL026W, stronger effect = lower value 0.985 | S. cerevisiae deletion strains, locus YLL041C, strain sdh2, stronger effect = lower value 0.982 | S. cerevisiae deletion strains, locus YLR027C, strain aat2, stronger effect = lower value 0.988 | S. cerevisiae deletion strains, locus YLR039C, strain RIC1, stronger effect = lower value 1.02 | S. cerevisiae deletion strains, locus YLR058C, strain SHM2, stronger effect = lower value 0.972 | S. cerevisiae deletion strains, locus YLR102C, strain apc9, stronger effect = lower value 0.986 | S. cerevisiae deletion strains, locus YLR113W, strain HOG1, stronger effect = lower value 0.949 | S. cerevisiae deletion strains, locus YLR221C, strain rsa3, stronger effect = lower value 0.985 | S. cerevisiae deletion strains, locus YLR258W, strain gsy2, stronger effect = lower value 0.979 | S. cerevisiae deletion strains, locus YLR262C, strain YPT6 (second series), stronger effect = lower value 0.985 | S. cerevisiae deletion strains, locus YLR262C, strain YPT6, stronger effect = lower value 1.02 | S. cerevisiae deletion strains, locus YLR268W, strain sec22, stronger effect = lower value 0.948 | S. cerevisiae deletion strains, locus YLR320W, strain mms22, stronger effect = lower value 0.979 | S. cerevisiae deletion strains, locus YLR330W, strain CHS5, stronger effect = lower value 0.998 | S. cerevisiae deletion strains, locus YLR342W, strain FKS1 (second series), stronger effect = lower value 1.04 | S. cerevisiae deletion strains, locus YLR342W, strain FKS1, stronger effect = lower value 1.02 | S. cerevisiae deletion strains, locus YLR357W, strain rsc2, stronger effect = lower value 0.93 | S. cerevisiae deletion strains, locus YLR370C, strain arc18, stronger effect = lower value 0.979 | S. cerevisiae deletion strains, locus YLR371W, strain rom2, stronger effect = lower value 0.992 | S. cerevisiae deletion strains, locus YLR384C, strain iki3, stronger effect = lower value 0.974 | S. cerevisiae deletion strains, locus YLR418C, strain cdc73, stronger effect = lower value 0.983 | S. cerevisiae deletion strains, locus YML016C, strain PPZ1, stronger effect = lower value 0.992 | S. cerevisiae deletion strains, locus YML032C, strain rad52, stronger effect = lower value 0.991 | S. cerevisiae deletion strains, locus YML120C, strain ndi1, stronger effect = lower value 1.01 | S. cerevisiae deletion strains, locus YML124C, strain tub3, stronger effect = lower value 0.988 | S. cerevisiae deletion strains, locus YMR058W, strain fet3, stronger effect = lower value 0.993 | S. cerevisiae deletion strains, locus YMR078C, strain ctf18, stronger effect = lower value 0.981 | S. cerevisiae deletion strains, locus YMR125W, strain sto1, stronger effect = lower value 0.963 | S. cerevisiae deletion strains, locus YMR129W, stronger effect = lower value 0.996 | S. cerevisiae deletion strains, locus YMR205C, strain PFK2, stronger effect = lower value 0.992 | S. cerevisiae deletion strains, locus YMR223W, strain ubp8, stronger effect = lower value 0.981 | S. cerevisiae deletion strains, locus YMR231W, strain pep5, stronger effect = lower value 0.975 | S. cerevisiae deletion strains, locus YMR263W, strain SAP30, stronger effect = lower value 0.982 | S. cerevisiae deletion strains, locus YMR307W, strain GAS1, stronger effect = lower value 1.1 | S. cerevisiae deletion strains, locus YNL067W, strain RPL9B, stronger effect = lower value 0.981 | S. cerevisiae deletion strains, locus YNL071W, strain lat1, stronger effect = lower value 0.969 | S. cerevisiae deletion strains, locus YNL153C, strain GIM3, stronger effect = lower value 0.965 | S. cerevisiae deletion strains, locus YNL183C, strain NPR1, stronger effect = lower value 0.933 | S. cerevisiae deletion strains, locus YNL209W, strain ssb2, stronger effect = lower value 0.975 | S. cerevisiae deletion strains, locus YNL233W, strain BNI4, stronger effect = lower value 0.987 | S. cerevisiae deletion strains, locus YNL248C, strain rpa49, stronger effect = lower value 0.931 | S. cerevisiae deletion strains, locus YNL250W, strain rad50, stronger effect = lower value 0.979 | S. cerevisiae deletion strains, locus YNL271C, strain bni1, stronger effect = lower value 0.992 | S. cerevisiae deletion strains, locus YNL298W, strain CLA4, stronger effect = lower value 0.983 | S. cerevisiae deletion strains, locus YNL307C, strain MCK1, stronger effect = lower value 0.979 | S. cerevisiae deletion strains, locus YNL322C, strain KRE1 (second series), stronger effect = lower value 0.955 | S. cerevisiae deletion strains, locus YNL322C, strain KRE1, stronger effect = lower value 0.991 | S. cerevisiae deletion strains, locus YNR049C, strain mso1, stronger effect = lower value 0.979 | S. cerevisiae deletion strains, locus YNR052C, strain pop2, stronger effect = lower value 0.987 | S. cerevisiae deletion strains, locus YOL006C, strain TOP1, stronger effect = lower value 0.965 | S. cerevisiae deletion strains, locus YOL012C, strain htz1 1.08 | S. cerevisiae deletion strains, locus YOL147C, strain pex11, stronger effect = lower value 0.982 | S. cerevisiae deletion strains, locus YOR001W, strain rrp6, stronger effect = lower value 0.998 | S. cerevisiae deletion strains, locus YOR061W, strain CKA2, stronger effect = lower value 0.961 | S. cerevisiae deletion strains, locus YOR069W, strain VPS5, stronger effect = lower value 0.992 | S. cerevisiae deletion strains, locus YOR070C, strain gyp1, stronger effect = lower value 0.984 | S. cerevisiae deletion strains, locus YOR080W, strain dia2, stronger effect = lower value 0.977 | S. cerevisiae deletion strains, locus YOR083W, strain WHI5, stronger effect = lower value 0.989 | S. cerevisiae deletion strains, locus YOR106W, strain vam3, stronger effect = lower value 0.981 | S. cerevisiae deletion strains, locus YOR136W, strain idh2, stronger effect = lower value 0.981 | S. cerevisiae deletion strains, locus YOR144C, strain elg1, stronger effect = lower value 0.982 | S. cerevisiae deletion strains, locus YOR184W, strain ser1, stronger effect = lower value 0.989 | S. cerevisiae deletion strains, locus YOR231W, strain MKK1, stronger effect = lower value 0.97 | S. cerevisiae deletion strains, locus YOR265W, strain rbl2, stronger effect = lower value 0.991 | S. cerevisiae deletion strains, locus YOR270C, strain vph1, stronger effect = lower value 0.95 | S. cerevisiae deletion strains, locus YOR290C, strain snf2, stronger effect = lower value 0.976 | S. cerevisiae deletion strains, locus YOR316C, strain cot1, stronger effect = lower value 0.982 | S. cerevisiae deletion strains, locus YPL051W, strain arl3, stronger effect = lower value 0.981 | S. cerevisiae deletion strains, locus YPL055C, strain LGE1, stronger effect = lower value 0.92 | S. cerevisiae deletion strains, locus YPL078C, strain atp4, stronger effect = lower value 0.988 | S. cerevisiae deletion strains, locus YPL106C, strain sse1, stronger effect = lower value 0.969 | S. cerevisiae deletion strains, locus YPL240C, strain hsp82, stronger effect = lower value 0.997 | S. cerevisiae deletion strains, locus YPL256C, strain CLN2, stronger effect = lower value 0.974 | S. cerevisiae deletion strains, locus YPR119W, strain clb2, stronger effect = lower value 0.982 | S. cerevisiae deletion strains, locus YPR141C, strain kar3, stronger effect = lower value 0.97 | S. cerevisiae deletion strains, locus YPR163C, strain tif3, stronger effect = lower value 0.985 | S. cerevisiae deletion strains, locus YPR167C, strain met16, stronger effect = lower value 0.994 | S. cerevisiae deletion strains, strain wtn01, stronger effect = lower value 0.981 | S. cerevisiae strains, strain wild type, stronger effect = lower value 0.981
